Common to all, as to conditions: treatment time: 24 h
In test [1] the test system is A549-ACTB-RAB5A. Nature of the test: lowest phenotypically active concentration; higher = less potent. An outline of the steps: (§1)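 Each of fifteen gene-edited A549, HepG2 and WPMY1 reporter lines, marked with BFP for segmentation and GFP and RFP/FusionRed, was treated in four wells at 0.3, 1, 3 or 9 µM for 24 h prior to live imaging. Normalisation of per-well live-cell features used solvent control wells. Deviation needed ≥3 of 4 wells beyond the 95th percentile of control Euclidean distances, and reproducibility needed a median replicate Pearson correlation above the 95th percentile of non-replicates. Both were required for phenotypic activity.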

The subject of test [2] is A549-GM130-SQSTM1. The test is described as above. An outline of the steps:
as §1

For test [3], the system named is A549-TUBA1B-RELA. Described as above. An outline of the steps:
as §1

The subject of test [4] is HepG2-ACTB-RAB5A. The description is as above. An outline of the steps: as §1
For test [5], the system named is A549-ACTB-RAB5A. Nature of the test: phenotypically active (imaging signature differs from DMSO and reproducible) at any of 0.3-9 uM (binary (1 = active, 0 = inactive)); higher = active. The method in brief: as §1
In another test the test system is A549-CANX-COX4. Described as above. An outline of the steps: as §1
Test [6] relates to A549-GM130-SQSTM1. Described as above. The method in brief:
as §1

The test system of the next test is A549-TP53BP1-CLTA. The description is as above. The method in brief: as §1
Test [7] concerns A549-TUBA1B-RELA. The description is as above. The method in brief: as §1
Test [8] relates to HepG2-ACTB-RAB5A. The description is as above. An outline of the steps:
as §1

Another test relates to HepG2-CANX-COX4. The test is described as above. The method in brief:
as §1

Another test deals with HepG2-GM130-SQSTM1. Described as above. The method in brief:
as §1

A further test relates to HepG2-TP53BP1-CLTA. Described as above. An outline of the steps:
as §1

Another test relates to HepG2-TUBA1B-RELA. Described as above. The method in brief:
as §1

The next test relates to WPMY1-ACTB-RAB5A. The test is described as above. The method in brief: as §1
The test system of the next test is WPMY1-CANX-COX4. Described as above. An outline of the steps:
as §1

Test [9] deals with WPMY1-GM130-SQSTM1. The test is described as above. The method in brief:
as §1

The next test relates to WPMY1-TP53BP1-CLTA. Described as above. The method in brief:
as §1

In another test the test system is WPMY1-TUBA1B-RELA. Described as above. An outline of the steps:
as §1

Test [10] deals with WPMY1-GM130-SQSTM1. Briefly: lowest phenotypically active concentration; higher = less potent. An outline of the steps: as §1

Where a name gives a salt, the structure may show the parent alone.

Regarding `N#Cc1cccc(-c2c[nH]c3ncnc(N4CCOCC4)c23)c1`, the “lowest phenotypically active concentration” value in the test with A549-ACTB-RAB5A [1] was 9 µM; with A549-GM130-SQSTM1 [2], 9 µM; with A549-TUBA1B-RELA [3], 9 µM; with HepG2-ACTB-RAB5A [4], 3 µM. The phenotypically active in the test with A549-ACTB-RAB5A [5] is 1 (active); with A549-CANX-COX4, 0 (inactive); in the test on A549-GM130-SQSTM1 [6] it was 1 (active); in the test with A549-TP53BP1-CLTA, 0 (inactive); with A549-TUBA1B-RELA [7], 1 (active); in the test on HepG2-ACTB-RAB5A [8] it was 1 (active). The phenotypically active with HepG2-CANX-COX4, in the test on HepG2-GM130-SQSTM1, with HepG2-TP53BP1-CLTA, in the test with HepG2-TUBA1B-RELA, in the test with WPMY1-ACTB-RAB5A and in the test on WPMY1-CANX-COX4 was 1 (active) in each case. The values for the phenotypically active in the test on WPMY1-GM130-SQSTM1 [9], in the test with WPMY1-TP53BP1-CLTA and with WPMY1-TUBA1B-RELA were 0 (inactive), 1 (active) and 0 (inactive), respectively.
With `CC(CN(C)C)CN1c2ccccc2CCc2ccccc21` (stereo unspecified) [trimipramine], the “lowest phenotypically active concentration” value in the test with A549-ACTB-RAB5A [1], with A549-GM130-SQSTM1 [2], in the test on A549-TUBA1B-RELA [3], in the test with HepG2-ACTB-RAB5A [4] and with WPMY1-GM130-SQSTM1 [10] was 9 µM in each case. Further, the phenotypically active in the test with A549-ACTB-RAB5A [5] is 1 (active); with A549-CANX-COX4, 0 (inactive); in the test with A549-GM130-SQSTM1 [6], 1 (active); in the test with A549-TP53BP1-CLTA it was 0 (inactive); in the test with A549-TUBA1B-RELA [7], 1 (active); in the test with HepG2-ACTB-RAB5A [8], 1 (active). The phenotypically active in the test on HepG2-CANX-COX4 was 0 (inactive); in the test on HepG2-GM130-SQSTM1 it was 0 (inactive); with HepG2-TP53BP1-CLTA, 0 (inactive); with HepG2-TUBA1B-RELA it was 1 (active); with WPMY1-ACTB-RAB5A, 1 (active); in the test with WPMY1-CANX-COX4 it was 1 (active). Besides, the results for the phenotypically active in the test on WPMY1-GM130-SQSTM1 [9], with WPMY1-TP53BP1-CLTA and in the test with WPMY1-TUBA1B-RELA were 1 (active), 0 (inactive) and 0 (inactive), respectively.
Consider `Clc1ccc2c(c1)C(N1CCNCC1)=Nc1ccccc1O2` [amoxapine], for which the “lowest phenotypically active concentration” value was 3 µM in the test on A549-ACTB-RAB5A [1], 3 µM with A549-GM130-SQSTM1 [2], 3 µM in the test with A549-TUBA1B-RELA [3] and 9 µM in the test with HepG2-ACTB-RAB5A [4]. Further, the phenotypically active with A549-ACTB-RAB5A [5] is 1 (active); in the test with A549-CANX-COX4, 0 (inactive); with A549-GM130-SQSTM1 [6], 1 (active); with A549-TP53BP1-CLTA, 0 (inactive); in the test with A549-TUBA1B-RELA [7] it was 1 (active); in the test on HepG2-ACTB-RAB5A [8] it was 1 (active). Besides, the phenotypically active in the test on HepG2-CANX-COX4 is 0 (inactive); in the test with HepG2-GM130-SQSTM1 it was 1 (active); in the test on HepG2-TP53BP1-CLTA, 0 (inactive); with HepG2-TUBA1B-RELA it was 1 (active); in the test on WPMY1-ACTB-RAB5A, 1 (active); in the test with WPMY1-CANX-COX4 it was 0 (inactive). Besides, the phenotypically active was 0 (inactive) in the test with WPMY1-GM130-SQSTM1 [9], 0 (inactive) in the test on WPMY1-TP53BP1-CLTA and 1 (active) with WPMY1-TUBA1B-RELA.
As for `CCSc1ccc2c(c1)N(CCCN1CCN(C)CC1)c1ccccc1S2` [thiethylperazine], the “lowest phenotypically active concentration” value with A549-ACTB-RAB5A [1] was 3 µM; with A549-GM130-SQSTM1 [2] it was 3 µM; in the test with A549-TUBA1B-RELA [3] it was 3 µM; with HepG2-ACTB-RAB5A [4], 9 µM; in the test with WPMY1-GM130-SQSTM1 [10], 9 µM. The phenotypically active was 1 (active) with A549-ACTB-RAB5A [5]; 0 (inactive) with A549-CANX-COX4; 1 (active) with A549-GM130-SQSTM1 [6]; 0 (inactive) in the test on A549-TP53BP1-CLTA; 1 (active) in the test on A549-TUBA1B-RELA [7]; 1 (active) in the test on HepG2-ACTB-RAB5A [8]. Besides, the phenotypically active in the test on HepG2-CANX-COX4 is 0 (inactive); in the test on HepG2-GM130-SQSTM1 it was 1 (active); in the test on HepG2-TP53BP1-CLTA it was 0 (inactive); in the test on HepG2-TUBA1B-RELA, 1 (active); with WPMY1-ACTB-RAB5A, 1 (active); with WPMY1-CANX-COX4 it was 1 (active). Also, the phenotypically active in the test on WPMY1-GM130-SQSTM1 [9], in the test with WPMY1-TP53BP1-CLTA and in the test on WPMY1-TUBA1B-RELA was 1 (active) throughout.
In the case of `NC(=O)C(c1ccccc1)(c1ccccc1)[C@@H]1CCN(CCc2ccc3c(c2)CCO3)C1` [darifenacin], the “lowest phenotypically active concentration” value in the test on A549-ACTB-RAB5A [1], with A549-GM130-SQSTM1 [2], in the test on A549-TUBA1B-RELA [3], with HepG2-ACTB-RAB5A [4] and in the test on WPMY1-GM130-SQSTM1 [10] was 9 µM throughout. Besides, the phenotypically active in the test with A549-ACTB-RAB5A [5] was 1 (active); with A549-CANX-COX4, 0 (inactive); in the test with A549-GM130-SQSTM1 [6], 1 (active); in the test on A549-TP53BP1-CLTA, 0 (inactive); in the test on A549-TUBA1B-RELA [7] it was 1 (active); with HepG2-ACTB-RAB5A [8] it was 1 (active). Besides, the phenotypically active in the test on HepG2-CANX-COX4 was 1 (active); with HepG2-GM130-SQSTM1, 1 (active); with HepG2-TP53BP1-CLTA it was 1 (active); with HepG2-TUBA1B-RELA, 0 (inactive); with WPMY1-ACTB-RAB5A, 0 (inactive); in the test with WPMY1-CANX-COX4, 0 (inactive). Further, the figures for the phenotypically active in the test on WPMY1-GM130-SQSTM1 [9], in the test with WPMY1-TP53BP1-CLTA and in the test on WPMY1-TUBA1B-RELA were 1 (active), 1 (active) and 0 (inactive), respectively.
As for `O=C([C@@H](Cc1cccc(C(F)(F)F)c1)NS(=O)(=O)c1cc(F)c2c(c1)CCNC2)N1CCCC1` [(R)-PFI 2 hydrochloride], the “lowest phenotypically active concentration” value in the test with A549-ACTB-RAB5A [1], in the test on A549-GM130-SQSTM1 [2] and with A549-TUBA1B-RELA [3] was 9 µM in each case. The phenotypically active in the test with A549-ACTB-RAB5A [5] is 1 (active); with A549-CANX-COX4, 0 (inactive); with A549-GM130-SQSTM1 [6] it was 1 (active); with A549-TP53BP1-CLTA, 0 (inactive); in the test with A549-TUBA1B-RELA [7], 1 (active); in the test on HepG2-ACTB-RAB5A [8] it was 0 (inactive). Besides, the phenotypically active in the test with HepG2-CANX-COX4, in the test with HepG2-GM130-SQSTM1, in the test with HepG2-TP53BP1-CLTA, with HepG2-TUBA1B-RELA, with WPMY1-ACTB-RAB5A and in the test with WPMY1-CANX-COX4 was 0 (inactive) each time. Further, the phenotypically active with WPMY1-GM130-SQSTM1 [9], with WPMY1-TP53BP1-CLTA and in the test with WPMY1-TUBA1B-RELA was 0 (inactive) in each case.

The values above are taken from the supplement of paper PMC7411054.
